Compound activity as filed in PubChem BioAssay.
Anthrax LF inh2: anthrax lethal factor protease inhibition; inhibition, % at 10 µM; 360,000 tested, 0.12% active; multiplex microsphere protease cleavage assay, LF; P15917; further: plate controls were buffer without enzyme for full effect and enzyme alone for no effect
BoNT-A LC inh2: BoNT A light chain protease inhibition; multiplex microsphere protease substrate cleavage, flow cytometry; inhibition, % at 10 µM; 360,000 tested, 0.17% active; further: plate controls were buffer without enzyme for full effect and enzyme alone for no effect
Bead autofluor: flagged as autofluorescent in microsphere protease counterscreen. compound autofluorescence counterscreen, microsphere flow cytometry; active compounds read high. fluorescence intensity (concentration not given with the values). 360,000 tested, 3.1% active. AID 624483; in the data active means fluorescence intensity above about 16000; inconclusive means no clear call, values can overlap the other calls
BoNT-F LC inh: inhibitors of Botulinum neurotoxin F light chain protease; Multiplex microsphere protease cleavage assay, flow cytometry; inhibition, % at 10 µM; 360,000 tested, 0.22% active; AID 588497; in the data active means inhibition above about 35%, passing the limit was not always enough; inconclusive means no clear call, values can overlap the other calls; further: plate controls were buffer without enzyme for full effect and enzyme alone for no effect
Starred values were filed as active, the others as inactive; ? = inconclusive. In the library only some 3.5% were active in any assay of this set; here they are far more common. Unless noted, no stated cut-off is given here; in the data, active means inhibition above about 30%; inconclusive means no clear call, values can overlap the other calls; inactive means below that.

SMILES	Anthrax LF inh2	BoNT-A LC inh2	Bead autofluor	BoNT-F LC inh
CC(C(=O)NCC1CCCO1)N(C(=O)c1snc(C(N)=O)c1N)c1ccccc1 (centres undefined)	-1	0	23246*	1
CCOc1ccc(OCC)c(NC(=O)CSc2nc3c(c(=O)n(C)c(=O)n3C)n2C(C)C)c1	-6	2	8054	1
CCCNC(=O)COC(=O)c1cccnc1Nc1ccccc1F	1	0	1973	-8
Cc1ccc(S(C)(=O)=N/C=C2\C(=O)c3sccc3N(C)S2(=O)=O)cc1 (centres undefined)	0	?	4084	?
CCCNC(=O)C1CCN(c2nc(C)cc(C)n2)CC1	1	1	4400	9
S=C(NCc1ccccc1)Nc1ccncc1	-2	3	4115	10
N#Cc1ccc(OCC(=O)N2CCCC2=O)cc1	-1	0	5271	1
COc1cccc(N2CC(C(=O)OC(C)C(=O)c3ccccc3)CC2=O)c1 (centres undefined)	-1	?	22234*	-1
COc1ccc(Cl)cc1S(=O)(=O)N1CCC(C(=O)NCc2ccco2)CC1	4	-1	4461	5
CCCCOc1ccccc1C1C(C(=O)OC)=C(C)N(C)C(C)=C1C(=O)OC	1	0	22647*	-2
CCS(=O)(=O)c1ccc2oc(Nc3ccc(C(C)C)cc3)nc2c1	0	0	3016	-2
Cc1ccc(C(=O)N2CCC2(C)C(=O)NC(C)C)cc1 (centres undefined)	-6	0	3834	3
COc1ccc(C(C(=O)NCC2CCCO2)N(C(=O)c2snc(C(N)=O)c2N)c2ccc(C)cc2)cc1OC (centres undefined)	0	-1	5182	0
O=C(NCCNC(=O)C(F)(F)F)c1ccncc1	?	0	?	9
O=C(Oc1ccc(-c2cn3c(n2)SCC3)cc1)c1ccccc1	-6	5	20792*	4
O=C(CSc1nc2ccccc2c(=O)n1NC(=O)Cc1ccccc1)NCCc1ccccc1	-2	3	21231*	3
COc1ccccc1-c1cccc(-c2nc(C(=O)N3CCCCC3)cc3c2[C@@H](CCO)N(S(=O)C(C)(C)C)C3)c1 (some centres undefined)	2	-1	5341	-8
Cc1ccc(-n2c(Cl)c(Cl)nc(Cl)c2=O)cc1	-1	0	2485	-2
Cc1sc2nc(C3CC3)nc(SCC(=O)N3CCc4ccccc4C3)c2c1C	1	?	23515*	-2
O=C1CSC(c2ccccc2)N1Cc1ccccc1 (centres undefined)	-32	-39	16347*	?
Cc1ccc(NC(=O)COC(=O)CN2C(=O)c3ccccc3C2=O)cc1	0	2	8747	0
COc1ccc(C(=O)Cn2c3ccccc3n3nc(CCC(=O)O)c(=O)nc23)cc1OC	2	0	20229*	-1
COc1cccc2c1OCC/C2=N\NC(=O)C(C)Oc1ccc([N+](=O)[O-])cc1 (centres undefined)	0	0	4624	0
CC1CC(=O)N(CC(=O)Nc2ccc3c(c2)OCO3)c2ccccc2S1 (centres undefined)	-5	-4	17388*	-6
COc1ccc(CCNC(=O)C2CCN(Cc3nc(-c4ccc(Cl)cc4)oc3C)CC2)cc1OC	-9	-1	3492	-2
SMILES	Anthrax LF inh2	BoNT-A LC inh2	Bead autofluor	BoNT-F LC inh
O=C(COC(=O)C1(c2ccccc2F)CCCC1)N1CCNC1=O	-3	-1	5841	6
O=C(O)c1cccc(COc2ccccc2Cl)c1	-3	4	22141*	2
O=C1C2ON(c3ccccc3)C(c3ccncc3)C2C(=O)N1c1ccccc1 (centres undefined)	2	-2	20412*	-3
CCCOC(=O)Nc1nnc(CCC)s1	2	7	21272*	10
CCCCc1nnc(NC(=O)CCSc2ccccc2)s1	-9	-1	10525	-5
COc1ccc(-n2c(=O)c3c4c(sc3n(CC(=O)NC3CCCC3)c2=O)CCCC4)c(OC)c1	-6	-1	4365	4
COc1ccc(/C=C/C(=O)OCC(=O)NCc2ccco2)c(OC)c1	-4	0	4677	2
CN(CC(=O)Nc1ccc(OC(F)(F)F)cc1)C(=O)c1ccccc1SCC(=O)N1CCCC1	-2	0	3720	-4
Cc1ccc(-c2nc3cc(C)ccc3o2)cc1	-6	0	3240	2
COc1ccc(CCN2CC(C(=O)NCCN3CCOC3=O)CCC2=O)cc1 (centres undefined)	-2	-1	6229	0
Cc1cccc(Cn2c(Cc3ccccc3)nc3ccccc32)c1	-1	0	2047	4
CC(C)(C)NC(=O)C1CC(=O)OC1(C)C (centres undefined)	0	-4	21395*	-5
CC(C)(CNS(=O)(=O)c1cccs1)N1CCOCC1	-4	0	3474	-2
O=S(=O)(NC1CCCCCC1)c1cccc2cccnc12	-8	-2	16645*	-6
CCc1nc(N2CCCCC2)c2oc3ccccc3c2n1	-2	-4	23515*	-4
N/C(=N\OC(=O)c1cccc(Br)c1)c1ccc(Br)cc1	-4	0	3015	-7
CCN1CCN(C(=O)c2ccccc2N(Cc2ccccc2)S(C)(=O)=O)CC1	0	2	21470*	1
COC(=O)C1C(O)=C(C(C)=Nc2cccc3ccccc23)C(=O)CC1(C)C (centres undefined)	9	0	5664	-3
Cc1cnc(NC(=O)CSc2nnc(Cc3ccccc3)o2)s1	-12	?	13021	14
COc1ccc(CCNC(=O)c2nnc(Cc3c(F)cccc3Cl)o2)cc1OC	1	0	3713	6
CSc1cnn(-c2ccccc2)c(=O)c1SC	-9	-1	16177*	-1
Cc1ccc(CN2C(=O)CCC2C(=O)NCCCN2CCOCC2)cc1 (centres undefined)	3	0	2760	-5
N#Cc1c(NC(=O)CSc2nc3c(c(C(F)(F)F)n2)CCc2ccccc2-3)sc2c1CCCC2	-1	-2	22691*	0
O=C(CS(=O)(=O)c1ccc(Cl)cc1)N1CCN(c2ccccc2)CC1	-6	0	3975	4
O=C(O)c1cc(NCc2ccccc2C(F)(F)F)ccc1N1CCOCC1	0	?	22050*	-2
SMILES	Anthrax LF inh2	BoNT-A LC inh2	Bead autofluor	BoNT-F LC inh
Cc1cc(/C(=N/O)C(C)(C)NO)ccc1Cl	-1	1	22038*	-4
CCOc1ccc(S(=O)(=O)NCCC2=CCCCC2)c2ccccc12	-2	?	24639*	-4
COC(=O)n1c(=O)oc2cc(S(=O)(=O)N3CCOCC3)ccc21	-8	4	20705*	12
CCc1nnc(NC(=O)CSc2nnc3ncccn23)s1	-1	?	20884*	-3
Cc1ccc2nc(NCCO)nc(-c3ccccc3)c2c1	1	1	23056*	0
CCOC(=O)c1c(N)nn(C(=O)C(C)(C)C)c1-c1ccccc1	-1	-1	22970*	-2
